An excerpt weighted towards active compounds, which were near 13% of everything screened.
Pf growth 48h = P. falciparum growth inhibition at 48 hours (one generation) | 5.9% of 310,000 active | Potency, µM (series often up to 28.7 µM), for inactives: at the top dose activity change, negative = inhibition, actives largely listed as inhibitors | P. falciparum luciferase growth in erythrocytes, 48 h; also: potency is read from the fitted curve at half-maximal effect
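In quantitative HTS format, infected erythrocytes bearing luciferase-reporter parasites were treated for a single generation at 37 C. Luminescence after adding detection reagent served as the growth measure.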
Pf growth 96h = P. falciparum growth inhibition at 96 hours; P. falciparum luciferase reporter growth, 96 h; Potency, µM (series often up to 28.7 µM), without a hit: at the highest dose activity change, negative = inhibition, most hits filed as inhibitors; 6.9% of 320,000 active; AID 504834; also: potency is read from the fitted curve at half-maximal effect
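Parasite growth measured via integrated firefly luciferase reporter in P. falciparum. Infected erythrocytes at 2% hematocrit, 0.05% parasitemia final were treated 96 hours at 37 C under 5% CO2, and luminescence was read.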
HCV inhibitor = blocks hepatitis C virus; Huh7.5.1 HCVcc-Cre infection, luciferase reporter, 44 h; Potency, µM (doses to about 41.8 µM), for the others: at the highest dose activity change, negative = inhibition, most hits filed as inhibitors; 3.4% of 340,000 active; AID 651820; also: potency is read from the fitted curve at half-maximal effect
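HCVcc-Cre virus at an moi near 0.5 was added right after compound to cells cultured 4 h from seeding (1,000 cells/well). Luciferase activity was determined 44 h later, 15 min after substrate addition at RT.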
HCMV antiviral = inhibitors of human cytomegalovirus. HFF cells, HCMV-luciferase reporter, 72 h; stronger effect = lower value. activity change, negative = inhibition, % at 57.5 µM. 4.5% of 410,000 active; in the data active = activity change below about -60%; inconclusive = no clear call, values can overlap the other calls; inactive = above about -39%
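Human foreskin fibroblasts infected with luciferase-reporter HCMV at MOI 1 PFU/cell, compounds at two doses. Luciferase measured 72 h post infection; normalized to buffer-only basal and Salinomycin (10uM) controls.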
* hit, by the source's call; ! = a repeat was not active. Unless noted, calls follow the shape of the dose curve; as a rule, active = well fitted inhibition curve with a large enough effect; inconclusive = small, poorly fitted or top-dose-only effect, or another doubt; inactive = no such curve, though single readings can be large or run the other way. % is scaled to controls: 0 for no effect and ±100 for the full control effect.

CC(=O)c1cccc(NC(=O)c2ccc3c(c2)CCN3S(=O)(=O)c2ccccc2)c1 was read as Pf growth 48h inconclusive, Pf growth 96h 12µM*, HCV inhibitor 3% and HCMV antiviral -23.
Cc1ccc2nc(Cl)c3cc(C(=O)N4CCCCC4)sc3c2c1 was read as HCMV antiviral -3.
For COc1cccc(CNC(=O)Cn2c(SCC(=O)Nc3ccc(C)c(C)c3)nc3ccccc32)c1 the results were HCMV antiviral -19.
`CCN(CC)CCn1c(=S)[nH]c2ccc(Cl)cc2c1=O` gave Pf growth 48h 12µM*, Pf growth 96h -1%, HCV inhibitor -25% and HCMV antiviral -10.
Screening COc1cc(Cl)c(CNC[C@H]2O[C@@H](n3ccc(=O)[nH]c3=O)[C@H](O)[C@@H]2O)c(Cl)c1O returned HCV inhibitor 41% and HCMV antiviral -2.
`COc1ccc(NC2c3ccccc3C(=O)N2c2ccccn2)cc1` (centres undefined) gave Pf growth 48h inconclusive, Pf growth 96h 12µM*, HCV inhibitor -1% and HCMV antiviral -80*.
`CC1CCCCN1Cc1c(O)ccc2c(=O)c(-c3ccc(Cl)cc3Cl)coc12` (centres undefined) gave Pf growth 48h inconclusive, Pf growth 96h 9%, HCV inhibitor -12% and HCMV antiviral 24.
`c1ccc2c(c1)ccc1ccccc12` gave HCV inhibitor 2% and HCMV antiviral inconclusive.
`COc1ccc(C(C)=O)cc1CSC(=S)N1CCSCC1` gave HCMV antiviral 22.
For O=C(Nc1ccc(S(=O)(=O)N2CCc3ccccc32)cc1)c1ccc2c(c1)OCO2 the results were Pf growth 48h 4%, Pf growth 96h inconclusive, HCV inhibitor inconclusive and HCMV antiviral -85*.
`CCN(Cc1ccccc1)C(=O)Cn1c(=O)n(-c2ccc(Cl)cc2)c(=O)c2c(C)c(C)sc21` gave HCMV antiviral 3.
Screening Cc1ccc(Nc2cc(C)nc3ncnn23)c(C)c1 returned Pf growth 48h -10%, Pf growth 96h 1.5µM*, HCV inhibitor 8% and HCMV antiviral 92.
C=C1C(=O)C=C[C@]2(C)C[C@@H]3OC(=O)[C@](C)(O)[C@H]3C[C@@H]12 was read as Pf growth 48h 12µM*, Pf growth 96h 15µM*, HCV inhibitor inconclusive and HCMV antiviral -98*.
COc1ccccc1NC(=O)CSC1=Nc2ccccc2C2=NC(CCC(=O)NCc3cccs3)C(=O)N12 (centres undefined) was read as HCMV antiviral -29.
`COc1ccc(OC)c(Nc2ncc3c(n2)CCN(Cc2cc(OC)c(OC)c(OC)c2)C3)c1` gave HCMV antiviral -3.
For Cc1c(CCC(=O)NCCc2ccccc2)c(=O)oc2c(C)c(O)ccc12 the results were HCMV antiviral 2.
Screening CCNC(=O)C[C@@H]1C=C[C@@H](NS(=O)(=O)c2ccc(F)cc2)[C@@H](CO)O1 returned HCMV antiviral -12.
Screening O=C(/C=C/c1ccc(Br)cc1)c1ccc(NC(=O)c2ccco2)cc1 returned Pf growth 48h -1%, Pf growth 96h 26%, HCV inhibitor inconclusive and HCMV antiviral -29.
COc1cc(CNCCO)ccc1OCC(=O)Nc1ccc(Br)cc1 was read as Pf growth 48h inconclusive, HCV inhibitor 5.6µM* and HCMV antiviral 55.
Screening CCC(C)(C)n1nnnc1C(c1ccccc1OC)N1CCN(C(=O)c2ccco2)CC1 (centres undefined) returned Pf growth 48h 1.9µM*, Pf growth 96h 14%, HCV inhibitor 14% and HCMV antiviral -13.
For CCOC(=O)CC(=O)CSc1nc(CC)c(C)cc1C#N the results were Pf growth 48h -22%, Pf growth 96h inconclusive, HCV inhibitor 15% and HCMV antiviral -89*.
Screening CCn1c(-c2ccccc2)ccc(C#N)c1=O returned Pf growth 48h 2%, Pf growth 96h 23%, HCV inhibitor inconclusive and HCMV antiviral 19.
`COc1cc(C2NC(=O)NC(C)=C2C(=O)OC2CCC(C)CC2)ccc1O` (centres undefined) gave Pf growth 48h 12µM*, Pf growth 96h 2.6µM*, HCV inhibitor 11% and HCMV antiviral -9.
`O=C(C1CC1)N1CCc2cc(S(=O)(=O)N3CCCc4ccccc43)ccc21` gave Pf growth 48h inconclusive, Pf growth 96h inconclusive, HCV inhibitor -6% and HCMV antiviral -68*.

Assay outcomes deposited in PubChem BioAssay by National Center for Advancing Translational Sciences (NCATS).
